This is a sample that favours compounds with a hit; in the whole collection about 2.2% have one here.
ADAM10 inh: human ADAM10 inhibitors, primary screen, biochemical, QFRET, HTS; Disintegrin and metalloproteinase domain-containing protein 10 (Homo sapiens), O14672; recombinant ADAM10, EDANS/DABCYL FRET peptide cleavage, 3 h; inhibition, % at 7 µM; 0.62% of 370,000 active;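 active means inhibition above a per-campaign cutoff equal to the mean of compounds falling between control-based bounds plus 3 SD, cut at about 20% in these data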;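 further: 0% = DMSO wells while the 100% control is not disclosed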
KLK7 zymogen act: proKLK7 zymogen activators, primary screen, biochemical, fluorescence intensity. Kallikrein-7 (Homo sapiens), P49862. purified proKLK7, EDANS-DABCYL substrate fluorescence; 100% is mature enzyme control, 0% vehicle. activation, % at 7 µM. 0.9% of 370,000 active. AID 652039, 2013;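 active means activation above the mean of all tested compounds plus 3 SD, computed per campaign excluding outliers beyond control limits, cut at about 13% in these data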
Target sequence (P49862 whole entry, looked up): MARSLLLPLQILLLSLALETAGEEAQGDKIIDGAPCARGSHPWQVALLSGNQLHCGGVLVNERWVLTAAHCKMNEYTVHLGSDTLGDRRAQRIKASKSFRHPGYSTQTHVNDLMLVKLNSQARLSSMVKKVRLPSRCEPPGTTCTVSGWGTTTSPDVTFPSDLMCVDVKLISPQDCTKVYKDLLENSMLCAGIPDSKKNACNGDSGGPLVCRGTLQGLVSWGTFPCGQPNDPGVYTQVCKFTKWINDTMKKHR
GC-A act: GC-A stimulated cGMP production enhancers – HEK293 GC-A cells, cGMP TR-FRET, EC30 ANP, primary screen; Atrial natriuretic peptide receptor 1 (Homo sapiens), P16066; 0% at EC30 ANP, 100% saturating ANP; activation, % at 10 µM; 0.14% of 370,000 active; in the data active means activation above about 40%
GC-B act: human GC-B receptor activators, primary screen, HEK293 GC-B cells, cGMP TR-FRET, EC30 CNP; 0% at EC30 CNP, 100% saturating CNP; activation, % at 10 µM; 0.11% of 370,000 active; AID 1920062, 2024;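 active means activation at 10 µM reaching about 35% in either raw or pattern-adjusted values, limit read from the data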
ADAM17 inh: ADAM17 inhibitors, primary screen, biochemical, QFRET | Disintegrin and metalloproteinase domain-containing protein 17 (Homo sapiens), P78536 | recombinant ADAM17, EDANS/DABCYL FRET peptide cleavage | inhibition, % at 6.95 µM | 0.83% of 370,000 active | AID 720648, 2013;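 active means inhibition above the mean of compounds lying between control limits plus 3 SD, set per campaign, cut at about 8.5% in these data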;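 further: 0% = DMSO-only wells as the low control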
ADAM10 counter: ADAM10 inhibitors, counter-screen for ADAM17 exosite inhibitor project, biochemical, FRET, human ADAM10. shares compounds with ADAM17 inh. recombinant ADAM10, EDANS/DABCYL FRET peptide cleavage, 3 h. inhibition, % at 6.95 µM. 47% of 2,900 active. AID 743256, 2014;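 active means mean inhibition over the triplicate runs exceeds the activity threshold set in the earlier primary screen, cut at about 20% in these data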;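 further: 0% = DMSO wells and 100% = marimastat wells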
ADAM17 confirm: ADAM17 inhibitors, hit retest, confirmation, biochemical, QFRET peptide cleavage; shares compounds with ADAM17 inh; recombinant ADAM17, EDANS/DABCYL QFRET peptide cleavage; inhibition, % at 6.95 µM; 65% of 2,900 active;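 active means mean inhibition across replicates above the hit cutoff set in the primary screen, cut at about 8.5% in these data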;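 further: 0% = DMSO wells and 100% = marimastat wells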
Active calls of the source: *; i = inactive; / = no result given.

SMILES	ADAM10 inh	KLK7 zymogen act	GC-A act	GC-B act	ADAM17 inh	ADAM10 counter	ADAM17 confirm
Cc1cccc(OCC(=O)N2CCC3(CC2)CC(=O)c2ccccc2O3)c1	-75	0	-1	5	-28	/	/
O=c1c(-c2ccc(Br)cc2)coc2c(CN3CCCCC3)c(O)ccc12	-408	9	1	-10	-169	/	/
OC(c1ccccc1)(c1nc(-c2cc(F)cc(F)c2)cs1)C(F)(F)F (stereo not given)	17	0	4	-3	9.5*	40*	18*
Cc1ccccc1-c1nnn(Cc2ccc(F)cc2Cl)n1	11	-2	2	4	10*	18	11*
COc1ccccc1NC(=O)c1ccc(NC(=O)COC(=O)CCC2CCCC2)cc1	13	0	2	4	9.4*	27*	15*
COc1ccc(NS(=O)(=O)c2ccc3nc(COc4ccc(Cl)c(C)c4)[nH]c3c2)cc1	19	1	-1	4	13*	27*	19*
COc1ccc(NC(=O)Nc2ccc3c(c2)CC(=O)N([C@H](C)CO)C[C@H](C)[C@H](CN(C)Cc2ccc(C(=O)O)cc2)O3)cc1	7	-1	1	1	9.0*	10	8
CC(C)C(NC(=O)[C@H](Cc1ccc(O)cc1)NC(=O)OC(C)(C)C)P(=O)(O)OC(Cc1ccccc1)C(=O)O (stereo not given in full)	-5	/	-1	1	-6	/	/
O=C(C1=C[C@@H](c2ccc(Br)cc2)C[C@@H](OCCCCO)O1)N1CCN(Cc2ccccc2)CC1	8	0	1	-1	8.8*	14	7
COc1ccc(CNC(=O)C[C@H]2C[C@H](C(=O)N(C(C)C)C(C)C)[C@@]3(C)c4[nH]c5cc(CCC(=O)N(C)C)ccc5c4CCN3C2=O)cc1OC	-1	2	1	-2	-2	/	/
O=C1OC(c2ccccc2)(c2ccc3cc(O)ccc3c2)c2ccccc21 (stereo not given)	19	1	-18	-10	10*	25*	13*
Cc1ccc(NC(=O)CN(C)C(=O)Cn2nnc(-c3ccccc3C)n2)cc1	6	0	3	2	-2	/	/
CCc1c(-c2ccc(Cl)cc2)ncn1Cc1cccc(-c2ccccc2)c1	18	1	15	21	12*	1	6
COc1ccc(CNS(=O)(=O)/C=C/c2ccc(OC)cc2CNC(=O)OC(C)(C)C)cc1	11	0	-6	-1	9.4*	23*	9.7*
C[C@@H](NC(=O)c1nc[nH]c1C(=O)N1CCc2ccccc2C1)c1ccccc1	7	1	-2	4	9.0*	-4	-3
C/C=C(\C)C(=O)OC(C)(C)[C@@H]1Cc2cc3ccc(=O)oc3cc2O1	i	-5	2	5	-298	/	/
C(#CC1=CCCCC1)CNCc1ccccc1	-9	0	1	10	-1	/	/
CCC[C@@H](/C=C/C(=O)OC(C)(C)C)Sc1ccc(C(C)(C)C)cc1	-15	1	-1	2	-3	/	/
CCCCOc1ccc(C(=O)NC2CCCCN(Cc3ccc(Cl)cc3)C2=O)cc1 (stereo not given)	16	1	6	7	6	/	/
CCC(C)NS(=O)(=O)c1ccc(S(=O)(=O)N(CC(=O)Nc2ccccc2)Cc2ccco2)cc1 (stereo not given)	10	1	6	4	8.9*	20*	11*
COc1cccc(Cn2cnc3c(NS(=O)(=O)c4cc(Cl)ccc4Cl)c(C)c(C)cc32)c1	20	0	-5	-1	8.9*	20*	11*
COc1ccc(C(C)C)cc1S(=O)(=O)Nc1ccccn1	10	0	2	-2	10*	-15	-6
COc1cc(/C=C/c2ccc3cccc(OC)c3n2)c(OC(C)=O)c([N+](=O)[O-])c1	2	-1	1	1	3	/	/
Cc1cc2cc3c(cc2n2c(SCC(=O)Nc4nc(-c5ccccc5)cs4)nnc12)OCO3	-16	/	-9	-8	-10	/	/
O=C(Nc1ccccc1)C1=C[C@H](c2ccc(Br)cc2)C[C@H](OCc2ccc(CO)cc2)O1	18	1	-4	0	10*	29*	24*
SMILES	ADAM10 inh	KLK7 zymogen act	GC-A act	GC-B act	ADAM17 inh	ADAM10 counter	ADAM17 confirm
CC(C)(C)NC(=O)C(c1c[nH]c2ccccc12)N(C(=O)Cn1nnc(-c2ccc(Cl)cc2)n1)c1ccccc1F (stereo not given)	10	0	-6	-2	6	/	/
C#CCN(C[C@@H]1[C@@H](OC(=O)Nc2cccs2)[C@@H](OC(=O)Nc2cccs2)Cn2c(=O)n(CCCCCC)c(=O)n21)S(=O)(=O)c1ccc(C)cc1	18	1	2	3	11*	20	10*
COC(=O)[C@]12C[C@H](CC(=O)NCc3ccc(OC)c(OC)c3)C(=O)N(CCC3=CCCCC3)C1=C[C@H](C(C)C)O[C@@H]2C1CC1	7	0	4	1	1	/	/
C[C@@H]1CC=C[C@H]2[C@H]1C(=O)N(Cc1ccccc1)[C@H]2c1ccc2ccccc2c1	17	1	2	-10	9.4*	10	6
CCCC1CCC2(CC1)CCC2OC(=S)Nc1cccc(Cl)c1 (stereo not given)	-7	/	1	6	-5	/	/
O=C(NC1CCCCN(Cc2ccc(OC(F)(F)F)cc2)C1=O)c1ccc(F)c(F)c1 (stereo not given)	1	0	6	-3	0	/	/
COc1cc(NC(=O)c2ccc(S(=O)(=O)N(C)c3ccccc3)cc2)cc(OC)c1	15	0	-1	-3	10*	30*	17*

Bioassay records: PubChem BioAssay, several laboratories
